Results on 13 compounds are retold here after PubChem BioAssay (NCI).

About 83,000 compounds went through this panel and 20% of them were active in at least one assay; those are over-represented in the sample as a whole.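 The endpoint reported here, percent growth, reads 100 for growth as untreated, 0 for no net growth and -100 for all cells dead.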 Calls of active or inactive are those of the source. Rule for the calls: active = growth percent below 10; inactive = the rest.

The test system of this experiment is HL-60(TB) leukemia. The experiment in a line: NCI-60 one-dose screen, 48 h (100 = growth as untreated, 0 = no growth, -100 = all killed). The following applies: 10 µM unless noted.
As to `O=C(N=Nc1c(O)[nH]c2ccc(Cl)cc12)c1ccc2nc(-c3ccc(Cl)cc3)[nH]c2c1`, the growth was 45.2% (inactive). Consider `O=C(N/N=C/c1ccc(Cl)o1)c1[nH]c2ccc(Br)cc2c1-c1ccccc1`, for which the growth is -42.4% (active). For `COc1cc(-c2ccc3ncnc(N4CCc5ccc(Cl)cc54)c3c2)cnc1Cl`, the growth was -8.13% (active). The figure for `CN1CCN(c2ccc(C(=O)/C=C/c3ccc(OC(F)F)cc3)cc2)CC1` is -26.7% (active); for `O=C(N/N=C/c1c[nH]c2ccccc12)Nc1ccccc1Cl` it is 0.912% (active); for `COc1cc2cc(C(=O)N3C[C@@H](CCl)c4c3cc(OC(=O)N(C)CCSSCCN3CCOCC3)c3ccccc43)[nH]c2c(OC)c1OC` it is -39.6% (active). On to `O=C1CCC(N2C(=O)c3cccc(NCCCCCC(=O)N4CCN(c5ccc6nc7c(nc6c5C(F)(F)F)C(=O)c5ncccc5C7=O)CC4)c3C2=O)C(=O)N1` (stereo not drawn), for which the growth was -25.2% (active). For `Cc1ccc(-n2c(-c3cc4ccccc4nc3Cl)noc2=O)cc1`, the growth is 85.1% (inactive). The figure for `OC1CCC(Cn2c(C(F)(F)F)cc3c(Cl)ncnc32)CC1` (stereo not drawn) is -37.5% (active); for `CCCCSc1nc(NCCc2c[nH]c3ccccc23)c(C#N)c(-c2ccc(OC)cc2)n1` it is 42.5% (inactive); for `C/C(=N/O)c1ccc(NC(=O)CSc2nnc(-c3ccc(-c4nc5ccc(Cl)cc5[nH]4)cc3)o2)cc1` it is 44% (inactive).

Turning to `Nc1nc(Nc2ccccc2)nn1Cc1c(Cl)cccc1Cl`, the growth was 30% (inactive). As to `COc1ccc(C2c3sc4ccc(C)cc4c3Oc3nc(N)nc(N)c32)cc1` (stereo not drawn), the growth was 84.8% (inactive).
